SMILES strings stand for the structures.

Experimental findings from ChEMBL document CHEMBL1961873, “Compounds: GSK PKIS; Assays: Nanosyn kinase panel” (2012) are described below.

Assay [1] addresses Casein kinase I isoform gamma-2 (Homo sapiens) (UniProt P78368). The following applies: at 1 µM.
In assay [2] the target is Casein kinase I isoform gamma-3 (Homo sapiens) (UniProt Q9Y6M4). Particulars: at 0.1 µM.
Assay [3] shares this target. Particulars: at 1 µM.
In assay [4] the target is Cyclin-dependent kinase 1 (Homo sapiens) (UniProt P06493). Particulars: at 0.1 µM.
For assay [5] the target is unchanged. The following applies: at 1 µM.
The target in assay [6] is Cyclin-dependent kinase 2 (Homo sapiens) (UniProt P24941). Particulars: at 0.1 µM.
The target is the same in assay [7]. Particulars: at 1 µM.
Assay [8] has the same target. Particulars: at 0.1 µM. The source holds these as a separate data set.
Assay [9] has the same target. The following applies: at 1 µM. The source holds these as a separate data set.
Assay [10] concerns the target CDK3/Cyclin E (Homo sapiens) (UniProt P24864+Q00526). The following applies: at 0.1 µM.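 Also: reported percentages are mean inhibition values.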

Chain of CDK3/Cyclin E (Homo sapiens) (P24864 whole entry, looked up): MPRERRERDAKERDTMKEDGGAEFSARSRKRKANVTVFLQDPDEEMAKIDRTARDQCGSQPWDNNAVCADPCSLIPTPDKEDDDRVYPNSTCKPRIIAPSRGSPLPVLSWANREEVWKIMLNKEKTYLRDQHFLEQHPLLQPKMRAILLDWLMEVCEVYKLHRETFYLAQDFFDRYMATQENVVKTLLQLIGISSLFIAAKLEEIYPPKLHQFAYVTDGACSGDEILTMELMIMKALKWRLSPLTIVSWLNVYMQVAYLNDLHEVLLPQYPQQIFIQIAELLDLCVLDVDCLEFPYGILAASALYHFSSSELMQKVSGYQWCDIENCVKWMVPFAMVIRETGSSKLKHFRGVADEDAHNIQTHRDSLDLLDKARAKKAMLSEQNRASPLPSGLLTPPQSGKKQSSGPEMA
Chain of CDK3/Cyclin E (Homo sapiens) (Q00526 whole entry, looked up): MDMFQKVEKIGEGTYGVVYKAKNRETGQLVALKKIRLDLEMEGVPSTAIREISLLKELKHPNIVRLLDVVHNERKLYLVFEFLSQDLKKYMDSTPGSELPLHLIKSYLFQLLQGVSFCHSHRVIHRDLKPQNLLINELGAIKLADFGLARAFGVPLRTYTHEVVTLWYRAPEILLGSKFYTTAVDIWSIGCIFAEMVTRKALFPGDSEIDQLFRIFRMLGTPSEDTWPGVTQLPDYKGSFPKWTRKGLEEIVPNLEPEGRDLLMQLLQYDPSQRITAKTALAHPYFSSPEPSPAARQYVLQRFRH
Chain of Casein kinase I isoform gamma-3 (Homo sapiens) (Q9Y6M4 whole entry, looked up, canonical isoform): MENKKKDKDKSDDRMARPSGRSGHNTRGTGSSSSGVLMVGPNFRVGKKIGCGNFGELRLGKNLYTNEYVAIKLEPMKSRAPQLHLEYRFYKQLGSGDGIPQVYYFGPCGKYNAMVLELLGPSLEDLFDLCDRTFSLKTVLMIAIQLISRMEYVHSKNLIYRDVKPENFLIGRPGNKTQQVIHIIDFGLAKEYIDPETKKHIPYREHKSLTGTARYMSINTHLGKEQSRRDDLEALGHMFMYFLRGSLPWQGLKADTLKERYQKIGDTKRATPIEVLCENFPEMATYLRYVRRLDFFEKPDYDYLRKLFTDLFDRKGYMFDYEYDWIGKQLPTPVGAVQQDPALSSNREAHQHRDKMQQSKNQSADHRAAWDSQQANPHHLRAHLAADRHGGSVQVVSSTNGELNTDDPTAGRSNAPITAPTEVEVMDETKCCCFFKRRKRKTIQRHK
Chain of Cyclin-dependent kinase 1 (Homo sapiens) (P06493 whole entry, looked up): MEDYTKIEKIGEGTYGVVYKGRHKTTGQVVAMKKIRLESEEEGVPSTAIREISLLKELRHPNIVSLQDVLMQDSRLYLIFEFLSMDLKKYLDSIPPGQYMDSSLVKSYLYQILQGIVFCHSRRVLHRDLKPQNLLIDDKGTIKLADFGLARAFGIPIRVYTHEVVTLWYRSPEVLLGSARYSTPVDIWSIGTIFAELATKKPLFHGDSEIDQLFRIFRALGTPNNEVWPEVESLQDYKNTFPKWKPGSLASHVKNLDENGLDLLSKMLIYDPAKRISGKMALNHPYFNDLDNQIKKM
Chain of Casein kinase I isoform gamma-2 (Homo sapiens) (P78368 whole entry, looked up, canonical isoform): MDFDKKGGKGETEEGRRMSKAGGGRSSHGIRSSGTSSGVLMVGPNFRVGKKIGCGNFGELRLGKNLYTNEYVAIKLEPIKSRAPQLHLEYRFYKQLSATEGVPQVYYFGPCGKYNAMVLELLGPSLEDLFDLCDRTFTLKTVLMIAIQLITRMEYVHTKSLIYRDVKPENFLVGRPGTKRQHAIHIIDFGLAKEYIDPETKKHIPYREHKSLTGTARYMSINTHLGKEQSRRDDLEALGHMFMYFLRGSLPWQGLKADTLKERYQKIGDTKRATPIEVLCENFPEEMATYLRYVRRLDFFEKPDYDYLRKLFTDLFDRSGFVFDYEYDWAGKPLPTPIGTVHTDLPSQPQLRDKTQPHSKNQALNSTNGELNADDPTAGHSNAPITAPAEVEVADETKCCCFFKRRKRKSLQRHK

As to `COc1cccc(-n2ncc3c(N/N=C/c4ccncc4)ncnc32)c1`, the inhibition in [1] turned out to be 9.79%; in assay [2], 5.28%; in assay [3], 6.59%; in [4] it was 45%; in assay [5] it was 81.8%; in [6] it was 47%. Moreover, the inhibition in assay [7] was found to be 76.8%; in [8], 24.6%; in [9], 65.2%; in [10] it was 12.2%.

As to `CCn1c(-c2nonc2N)nc2c(C#CC(C)(C)O)nc(O[C@@H](CN)c3ccccc3)cc21`, the inhibition in assay [1] was 4.43%; in assay [2] it was -0.48%; in assay [3], 9.88%; in assay [4] it was 4.13%; in assay [5], 4.92%; in assay [6], 2.07%. Moreover, the inhibition in [7] came to 4.12%; in assay [8], 2.92%; in assay [9] it was 4.27%; in assay [10] it was 3.62%.

`NS(=O)(=O)c1ccc(N/C=C2\C(=O)Nc3ccc4ncsc4c32)cc1`: the inhibition in assay [1] turned out to be 11.1%; in assay [2], 5.65%; in [3], 14.4%; in assay [4] it was 25%; in [5] it was 62.4%; in assay [6], 82.7%. The inhibition in [7] came to 94.4%; in [8] it was 70.8%; in [9], 75%; in assay [10], 75.5%.

As for `NS(=O)(=O)c1ccc(-c2ccc3c(NC(=O)C4CC4)n[nH]c3c2)cc1`, the inhibition in assay [1] is 1.7%; in assay [2], 0.52%; in assay [3], -0.19%; in assay [4] it was 0.48%; in assay [5] it was 5.13%; in assay [6], 2.91%. For the same compound, the inhibition in [7] is 13.4%; in assay [8], 2.18%; in assay [9], 5.85%; in assay [10], 2.19%.

For `COc1cc(C=NNc2ncnc3c2cnn3Cc2ccccc2)ccc1O`, the inhibition in [1] is -3.09%; in [2], 0.15%; in assay [3] it was -1.86%; in assay [4] it was 3.83%; in [5], 14.8%; in assay [6], 0.83%. For the same compound, the inhibition was 0.3% in assay [7], -0.38% in [8], 6.08% in assay [9] and 0.9% in assay [10].

As to `COc1cccc(COc2cc(-n3cnc4ccccc43)sc2C(N)=O)c1`, the inhibition is 1.17% in [1]; 0.42% in assay [2]; 1.21% in assay [3]; 0.45% in assay [4]; -0.26% in assay [5]; 0.15% in assay [6]. Besides, the inhibition in assay [7] is -0.04%; in assay [8], -0.91%; in assay [9], -0.85%; in assay [10], -1.38%.

For `CCn1c(-c2nonc2N)nc2c(C#CCN)ncc(OCCCN)c21`, the inhibition in assay [1] is -2.49%; in assay [2], -1.84%; in [3], -2.94%; in assay [4], 3.69%; in assay [5], 2.18%; in assay [6], 0.26%. Besides, the inhibition in assay [7] was 0.59%; in assay [8], 2.03%; in [9], 2.69%; in assay [10], 2.51%.

Consider `Cc1cc(-c2ccco2)cc(C)c1/C=C/c1cncc(-c2nn[nH]n2)c1`, for which the inhibition in assay [1] was 1.08%; in [2], 0.9%; in [3], 2.3%; in assay [4] it was 0.87%; in assay [5], 2.16%; in assay [6] it was 0.49%. In addition, the inhibition in assay [7] is 1.75%; in assay [8], 0.38%; in assay [9], 2.54%; in assay [10], -0.91%.

As for `Fc1ccc(-c2ncn(C3CCNCC3)c2-c2ccnc(Oc3ccccc3)n2)cc1`, the inhibition in [1] is 2.3%; in assay [2], -1.46%; in assay [3], 10%; in assay [4], -3.4%; in assay [5] it was -1.98%; in [6] it was -3.24%. Also, the inhibition in assay [7] was -1.87%; in assay [8], -2.35%; in [9], -0.94%; in assay [10], -3.17%.

Take `NC(=O)c1sc(-n2cnc3cc(C(F)(F)F)ccc32)cc1OCc1ccccc1Br`: the inhibition in assay [1] is 0.89%; in assay [2] it was 1.52%; in assay [3] it was 1.06%; in assay [4] it was 0.9%; in assay [5], 4.47%; in assay [6], 0.47%. In addition, the inhibition is 2.92% in [7], 0.99% in [8], 3.19% in assay [9] and -1.34% in assay [10].

As for `Nc1nonc1-c1nc2cnccc2n1C1CCCCC1`, the inhibition in assay [1] was 0.45%; in assay [2], -1.94%; in assay [3] it was 1.85%; in assay [4], 5.2%; in assay [5], 24.5%; in assay [6] it was 7.81%. Moreover, the inhibition in [7] turned out to be 44.6%; in assay [8] it was 8.62%; in [9] it was 41.5%; in assay [10] it was 4.5%.

On to `COc1cc2c(cc1Nc1nc(Nc3ccsc3C(N)=O)c3cc[nH]c3n1)N(C(=O)CN(C)C)CCC2`, for which the inhibition is -7.97% in [1]; 1.11% in assay [2]; 10.3% in assay [3]; 5.37% in assay [4]; 6.76% in [5]; 4.39% in assay [6]. Also, the inhibition in assay [7] is 6.12%; in [8], 0.86%; in assay [9] it was -1.41%; in [10] it was 0.3%.

For `CCn1c(-c2nonc2N)nc2c(C#CC(C)(C)O)ncc(OC[C@@H]3CCCN3)c21`, the inhibition in [1] was 2.18%; in assay [2], 0.87%; in assay [3], 3.35%; in assay [4] it was -0.63%; in [5], 0.58%; in assay [6], -1.52%. In addition, the inhibition is -0.07% in assay [7], -0.64% in assay [8], -0.07% in assay [9] and -0.42% in assay [10].

As to `CCn1c(-c2nonc2N)nc2c(C#CC(C)(C)O)ncc(OCC3CCNCC3)c21`, the inhibition was 0.7% in [1]; -1.65% in assay [2]; -0.62% in assay [3]; -0.87% in assay [4]; 4.13% in assay [5]; -0.3% in assay [6]. The inhibition in assay [7] was 4.17%; in assay [8] it was 6.49%; in assay [9], 9.55%; in assay [10] it was 7.2%.

As usually defined, the inhibition is the drop in the measured response relative to a control, in per cent.
